{"source": "PubChem BioAssay (NCATS)", "note": "Values without a mark were called inactive. Calls come from the whole dose curve; as a rule, active = well fitted inhibition curve with a large enough effect; inconclusive = small, poorly fitted or top-dose-only effect; inactive = flat fitted curve, though single readings scatter."}
{"target": "Phosphoglycerate kinase, glycosomal (Trypanosoma brucei brucei) (UniProt P07378)", "sequence (P07378 whole entry, looked up)": "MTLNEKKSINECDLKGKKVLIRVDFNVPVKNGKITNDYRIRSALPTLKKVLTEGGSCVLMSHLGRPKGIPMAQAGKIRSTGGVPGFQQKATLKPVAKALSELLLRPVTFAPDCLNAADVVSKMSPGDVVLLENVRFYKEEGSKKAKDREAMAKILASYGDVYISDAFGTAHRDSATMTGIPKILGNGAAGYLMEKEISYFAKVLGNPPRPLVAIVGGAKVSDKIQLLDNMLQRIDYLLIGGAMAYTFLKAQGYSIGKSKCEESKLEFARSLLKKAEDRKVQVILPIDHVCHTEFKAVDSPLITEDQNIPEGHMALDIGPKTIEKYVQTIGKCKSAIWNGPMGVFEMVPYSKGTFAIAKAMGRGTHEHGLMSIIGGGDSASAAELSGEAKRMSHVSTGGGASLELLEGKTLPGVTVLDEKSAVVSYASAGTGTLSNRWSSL", "test": "qHTS Validation Assay to Find Inhibitors of Phosphoglycerate Kinase (AID 504547);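 note: control wells lack PGK and mark full inhibition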", "details": "enzymatic PGK inhibition, coupled luminescence read-out; series mostly up to 57.5 µM; activity, negative = inhibition: at the top concentration", "excerpt": "NIH Molecular Libraries Probe Production Network [MLPCN]\nNIH Chemical Genomics Center [NCGC]\nPI Name: Malcolm Walkinshaw, University of Edinburgh\nSeveral species of the Trypanosomatidae family of parasitic protozoans cause a spectrum of diseases\nthroughout the tropical and subtropical world. Sleeping sickness, caused by two subspecies of Trypanosoma brucei, is endemic to areas of sub-Saharan Africa, while Chagas disease, a manifestation of Trypanosoma cruzi infection, is prevalent throughout Central and South America. In addition, many species of Leishmania are responsible for a range of cutaneous and visceral diseases, causing ulcers, destructive lesions and kalaazar, a lethal infection of the viscera. Collectively, these organisms infect 30 million people worldwide (~500 million live in endemic areas), and account for ~130,000 deaths annually. Given their debilitating and prevalent nature, trypanosomatid parasites impose a heavy medical, economic and social burden on entire populations, primarily in the developing world. The problem is further exacerbated by the fact that existing treatments have progressed little in the past 50 years, and current drugs show high toxicity and poor efficacy.\nBlood-stream stages of T. brucei are entirely dependent on glycolysis as a source of ATP, and the tricarboxylic acid cycle and oxidative phosphorylation are both repressed. Glycolysis in axenically cultured T. cruzi, representing the intracellular pathogenic stage, is also essential for these parasites. […] Previous studies have shown that the glycolytic enzyme, phosphoglycerate kinase (PGK), is a viable target for drugs to kill these parasites.\nNCGC Assay Protocol Summary:\nBriefly, 3ul of substrate/PGK buffer (columns 1,2,5-48) are dispensed into Greiner white solid bottom 1536-well assay plates; columns 3-4 receive only TEA buffer as 0x PGK controls. Compounds are then transferred via Kalypsys pin tool equipped with 1536-pin array (10nl slotted pins, V&P Scientific, San Diego, CA). Following addition of compound, 1ul of GAPDH (100nM final concentration, all columns) is added to initiate the reaction (this upstream coupling enzyme is necessary for in-well production of PGK substrate, 1,3-bisphosphoglycerate (1,3-BPG), which is unstable and not commercially available). The plates are then incubated at room temperature for 60 minutes. Kinase-Glo Plus reagent is added (2ul) and plates incubated for 10 minutes, before being transferred to a ViewLux high-throughput CCD imager (PerkinElmer) wherein single end-point measurements of luminescence are acquired using a clear filter. All reagents are diluted in an assay buffer consisting of 100mM TEA (pH 7.6), 5mM MgCl2 and 0.01% Tween-20.", "units": {"activity, negative = inhibition": "%"}}
{"compound": "Cc1scc2c1N(C(=O)CN1CCN(C)CC1)c1ccccc1NC2=O", "activity, negative = inhibition": 5.44}
{"compound": "COc1ccc(CN(CCN(C)C)c2ccccn2)cc1", "activity, negative = inhibition": 20.6}
{"compound": "CN(C)[C@@H]1C(=O)C(C(N)=O)=C(O)[C@@]2(O)C(=O)C3=C(O)c4c(O)ccc(Cl)c4[C@@H](O)[C@H]3C[C@@H]12", "activity, negative = inhibition": -3.02}
{"compound": "CCCCCN(CCCCC)C(=O)C(CCC(=O)O)NC(=O)c1ccc(Cl)c(Cl)c1", "note": "(stereo not given)", "activity, negative = inhibition": -0.766}
{"compound": "CC(=O)Oc1cc(C(C)C)c(OCCN(C)C)cc1C", "activity, negative = inhibition": 11.6}
{"compound": "C[C@H](CS)C(=O)N1CCC[C@H]1C(=O)O", "activity, negative = inhibition": 1.67}
{"compound": "CCCNC(C)C(=O)Nc1ccccc1C", "note": "(stereo not given)", "activity, negative = inhibition": 7.47}
{"compound": "CSc1ccc(C(=O)c2[nH]c(=O)[nH]c2C)cc1", "activity, negative = inhibition": -1.6}
{"compound": "CC(=O)[C@]1(O)Cc2c(O)c3c(c(O)c2[C@@H](O[C@H]2C[C@H](N)[C@H](O)[C@H](C)O2)C1)C(=O)c1ccccc1C3=O", "activity, negative = inhibition": -1.13}
{"compound": "CN1CCN(CC(=O)N2c3ccccc3C(=O)Nc3cccnc32)CC1", "activity, negative = inhibition": -0.747}
{"compound": "C#CCN(C)CCCOc1ccc(Cl)cc1Cl", "activity, negative = inhibition": 4.51}
{"compound": "O=C1CC2(CCCC2)CC(=O)N1CCCCN1CCN(c2ncccn2)CC1", "activity, negative = inhibition": 9.72}
{"compound": "C[C@@H](O)[C@H]1C(=O)N2C(C(=O)O)=C(SCCN=CN)C[C@H]12", "activity, negative = inhibition": 11.7}
{"compound": "Cc1nnc(SCC2=C(C(=O)O)N3C(=O)[C@@H](NC(=O)Cn4cnnn4)[C@H]3SC2)s1", "activity, negative = inhibition": 5.25}
{"compound": "Nc1c2c(nc3ccccc13)CCCC2O", "note": "(stereo not given)", "activity, negative = inhibition": 4.01}
{"compound": "CC(=O)OCC1=C(C(=O)O)N2C(=O)[C@@H](NC(=O)Cc3cccs3)[C@H]2SC1", "activity, negative = inhibition": 4.41}
{"compound": "FC(F)(F)c1ccccc1-n1ccnc1", "activity, negative = inhibition": 12.8}
{"compound": "c1cc(CN2CCCCC2)cc(OCCCNc2nc3ccccc3s2)c1", "activity, negative = inhibition": 11.7}
{"compound": "CCCN(CCC)C(=O)C(CCC(=O)O)NC(=O)c1ccccc1", "note": "(stereo not given)", "activity, negative = inhibition": -1.76}
{"compound": "Cc1ccc(=O)n(-c2ccccc2)c1", "activity, negative = inhibition": 8.91}
{"compound": "COC(=O)C1=C(C)NC(C)=C(C(=O)OC(C)(C)CN(C)CCC(c2ccccc2)c2ccccc2)C1c1cccc([N+](=O)[O-])c1", "note": "(stereo not given)", "activity, negative = inhibition": 8.23}
{"compound": "CCCN1C[C@H](CSC)C[C@@H]2c3cccc4[nH]cc(c34)C[C@H]21", "activity, negative = inhibition": 1.52}
{"compound": "OCCN1CCN(CCCN2c3ccccc3C=Cc3ccccc32)CC1", "activity, negative = inhibition": 11.1}
{"compound": "CN(C)CCN(Cc1cccs1)c1ccccn1", "activity, negative = inhibition": 2.63}
{"compound": "COC(=O)C1=C(C)NC(C)=C(C(=O)OCCN(C)Cc2ccccc2)C1c1cccc([N+](=O)[O-])c1", "note": "(stereo not given)", "activity, negative = inhibition": 2.92}
{"compound": "CCCN(CCC)CCc1cccc2c1CC(=O)N2", "activity, negative = inhibition": 6.92}
{"compound": "CC(=O)[C@@]1(O)CC[C@H]2[C@@H]3CCC4=CC(=O)CC[C@]4(C)[C@H]3CC[C@@]21C", "activity, negative = inhibition": -1.16}
{"compound": "NC(=O)N1c2ccccc2C=Cc2ccccc21", "activity, negative = inhibition": 2.19}
{"compound": "NC(=O)c1cn(Cc2c(F)cccc2F)nn1", "activity, negative = inhibition": -0.488}
{"compound": "CC(C)(Oc1ccc(CCNC(=O)c2ccc(Cl)cc2)cc1)C(=O)O", "activity, negative = inhibition": 4.24}
{"compound": "CNCCCN1c2ccccc2CCc2ccccc21", "activity, negative = inhibition": 9.67}
{"compound": "OC(CCN1CCCCC1)(c1ccccc1)C1CCCCC1", "note": "(stereo not given)", "activity, negative = inhibition": 0.737}
{"compound": "CCN(CC)CCCN(c1ccccc1)C1Cc2ccccc2C1", "activity, negative = inhibition": 2.85}
{"compound": "CCOC(=O)C1=C(C)NC(C)=C(C(=O)OC)C1c1cccc(Cl)c1Cl", "note": "(stereo not given)", "activity, negative = inhibition": 5.36}
{"compound": "CCN(CC)CCNC(=O)c1cc(S(C)(=O)=O)ccc1OC", "activity, negative = inhibition": 0.592}
{"compound": "Nc1ncn([C@@H]2O[C@H](CO)[C@@H](O)[C@H]2O)c(=O)n1", "activity, negative = inhibition": 4.13}
{"compound": "OCCN1CCN(CC/C=C2/c3ccccc3Sc3ccc(C(F)(F)F)cc32)CC1", "activity, negative = inhibition": 12.2}
{"compound": "COc1cc(Cc2cnc(N)nc2N)cc(OC)c1OC", "activity, negative = inhibition": 13.6}
{"compound": "O=C(O)CN(CCN(CC(=O)O)CC(=O)O)CCN(CC(=O)O)CC(=O)O", "activity, negative = inhibition": 0.315}
{"compound": "c1ccc2c(c1)CCCC2C1=NCCN1", "note": "(stereo not given)", "activity, negative = inhibition": 18.1}
